# From PMC4336329 (PLoS ONE, 2015)
# Screen size: about 310,000 compounds; about 14,000 (4.5%) showed an effect of 50% or more. Effects have a minus sign here. This excerpt belongs to a sample that is enriched for strong results.
# Target: human ether-à-go-go-related gene (hERG) potassium channel (human, UniProt Q12809)
# Test: primary screen, population patch clamp on CHO cells stably expressing hERG; higher = less effect of the substance
# 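Further: peak tail current of the secondary pulse compared with the same well before compound.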
# human ether-à-go-go-related gene (hERG) potassium channel, sequence (Q12809 whole entry, looked up): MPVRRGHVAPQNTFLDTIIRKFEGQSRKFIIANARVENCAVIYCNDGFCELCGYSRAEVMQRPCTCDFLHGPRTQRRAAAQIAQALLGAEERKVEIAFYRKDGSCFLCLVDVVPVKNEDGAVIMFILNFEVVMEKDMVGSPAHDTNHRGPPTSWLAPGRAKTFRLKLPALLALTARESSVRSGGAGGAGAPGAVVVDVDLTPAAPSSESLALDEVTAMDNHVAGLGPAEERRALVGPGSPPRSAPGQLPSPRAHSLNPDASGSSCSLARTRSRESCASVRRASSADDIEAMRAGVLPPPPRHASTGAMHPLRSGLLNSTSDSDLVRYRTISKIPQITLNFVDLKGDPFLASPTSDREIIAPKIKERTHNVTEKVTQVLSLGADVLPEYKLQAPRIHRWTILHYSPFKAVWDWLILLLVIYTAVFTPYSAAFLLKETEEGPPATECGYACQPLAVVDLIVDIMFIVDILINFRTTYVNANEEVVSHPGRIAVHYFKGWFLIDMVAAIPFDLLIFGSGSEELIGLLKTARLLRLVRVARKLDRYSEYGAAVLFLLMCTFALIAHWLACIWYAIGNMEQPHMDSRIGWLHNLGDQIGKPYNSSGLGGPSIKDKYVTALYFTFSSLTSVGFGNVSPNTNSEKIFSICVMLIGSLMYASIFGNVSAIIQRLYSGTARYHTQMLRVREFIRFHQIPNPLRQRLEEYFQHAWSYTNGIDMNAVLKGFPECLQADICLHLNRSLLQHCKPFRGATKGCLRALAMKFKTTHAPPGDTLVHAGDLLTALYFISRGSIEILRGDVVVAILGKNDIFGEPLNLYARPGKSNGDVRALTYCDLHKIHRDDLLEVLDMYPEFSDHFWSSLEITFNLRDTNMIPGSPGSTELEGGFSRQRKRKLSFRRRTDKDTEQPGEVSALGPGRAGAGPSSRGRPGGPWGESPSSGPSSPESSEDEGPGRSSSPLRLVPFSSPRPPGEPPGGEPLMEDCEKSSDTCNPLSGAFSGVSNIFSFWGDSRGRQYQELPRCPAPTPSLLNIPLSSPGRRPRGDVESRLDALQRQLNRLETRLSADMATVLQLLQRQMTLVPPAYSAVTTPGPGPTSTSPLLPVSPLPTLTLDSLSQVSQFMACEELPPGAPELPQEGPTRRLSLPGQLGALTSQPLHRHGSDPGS
row,Compound,"hERG current change (%, negative = inhibition) at 10uM [%]"
1,O=C(NCc1ccccc1Cl)C1CCN(S(=O)(=O)c2ccc(-n3cnnn3)cc2)CC1,-27.3
2,CN(C)C(CNC(=O)CCc1nc2cc(Cl)ccc2n(Cc2ccccc2)c1=O)c1ccccc1 (centres unmarked),-81.1
3,O=C(CSc1ccccn1)N1CCN(c2ccccc2)CC1,7.55
4,COc1ccccc1CC(=O)N1CCCC(CCC(=O)NCc2ccccc2F)C1 (centres unmarked),2.97
5,CCOc1ccc(NC(=O)CN2CCN(CC(=O)Nc3ccc(F)c(F)c3)CC2)cc1,-78.3
6,O=C(Nc1ccccc1)C1=C[C@@H](c2ccccc2)C[C@@H](OCc2ccc(CO)cc2)O1,2.2
7,COc1ccc(OC)c(CCNC(=O)C2CCN(c3ncnc4c3nc3n4CCCCC3)CC2)c1,-0.169
8,COc1cccc(NC(=O)CN2CCCCCC2)c1.Cl,11.6
9,CCN1CCN(CCCN(Cc2cccs2)C(=S)Nc2ccccc2C)CC1,-54.4
10,COc1ccccc1-c1nnc(SCc2nc3ccccc3s2)n1C,-17
11,COCCCNC(=O)/C=C/c1ccc(OCc2c(F)cccc2Cl)cc1,-1.25
12,Cc1ccc(/C=N/Nc2ncnc3nc[nH]c23)cc1,-18.6
13,CCOc1ccc(CN(C)CC(=O)Nc2cccc3ccccc23)cc1OC.O=C(O)C(=O)O,-16.5
14,O=C(Nc1ccccc1Cc1ccccc1)c1ccccc1F,-4.48
15,COc1ccc(N2CCN(C3CCCN(Cc4ccc(F)cc4)C3)CC2)cc1 (centres unmarked),-32.8
16,COC(=O)C1=C(c2ccc(F)cc2OCc2ccccc2)C[C@@H]2CC[C@H]1N2C(=O)NCc1ccccc1,-1.03
17,c1ccc(-n2c(-c3ccncc3)nnc2N2CCOCC2)cc1,16.9
18,CCOC(=O)c1c(NC(=O)CSc2nnc(-c3ccccc3)n2CC)sc(C(C)=O)c1C,-31
19,Cc1ccc(CN2CCC(CNC(=O)C3CCCN(c4ncnc5c4nc4n5CCCCC4)C3)CC2)cc1 (centres unmarked),-45
20,O=C(CN1CCN(c2ccccn2)CC1)Nc1cccc(F)c1,5.56
21,CCOc1cc(/C=N/n2cnnc2)ccc1OS(=O)(=O)c1ccc(C)cc1,-50.5
22,CN1C(=O)C(CC(=O)Nc2ccccc2F)N(NC(=O)c2ccc(Br)cc2)C1=S (centres unmarked),6.5
23,CCCOc1ccc(CSC(=N)N)cc1C(=O)OC.Cl,-0.181

row,Compound,"hERG current change (%, negative = inhibition) at 10uM [%]"
1,CSc1nc(NCc2ccco2)c2c3c(sc2n1)CN(C)CC3,-75
2,Cc1nc2n(c(=O)c1CCN1CCC(c3noc4cc(F)ccc34)CC1)CCCC2,-68
3,O=C(COc1cc(F)ccc1[N+](=O)[O-])Nc1ccc2c(c1)OCO2,1.25
4,COc1ccc(-c2[nH]ncc2CN2CCSCC2)c(OC)c1,14.7
5,Cc1ccc(OCC(O)CN2CCN(CC(O)COc3ccc(C)cc3)CC2)cc1 (centres unmarked),-63.9
6,Cc1ccc(Cl)c(NC(=S)N(CCCN2CCOCC2)Cc2ccco2)c1,-35.3
7,COc1cc(NC(=O)CSc2nc(=O)n(CCN3CCOCC3)c3c2CCCC3)cc(OC)c1,-23.3
8,Clc1ccc(SCCCN2CCCCC2)cc1.O=C(O)C(=O)O,-76
9,O=C1c2ccc(Oc3ccc4c(c3)C(=O)N(CCCCO)C4=O)cc2C(=O)N1CCCCO,-24.1
10,CCCOc1ccc(S(=O)(=O)NCCN2CCOCC2)c2ccccc12,-23.3
11,Cc1ccc(/C=C2\C(=O)Nc3ccccc32)o1,5.04
12,O=C(O)CN1C(=O)/C(=C2\SC(=S)N(C(Cc3ccccc3)C(=O)O)C2=O)c2ccccc21 (centres unmarked),2.15
13,CCOC(CNC(=O)c1ccc2c(c1)ncn2-c1cccc(F)c1)OCC,-17.3
14,CCN(CC)S(=O)(=O)c1ccc(NCc2ccccc2)nc1,-11.3
15,Cc1nc2nc(C)c(CCC(=O)N3CCN(c4ccccn4)CC3)c(C)n2n1,-46.1
16,Cc1cnc(NC(=O)CSc2nc3ccccc3c(=O)[nH]2)s1,-7.72
17,COc1ccc(-c2cc(=O)oc3cc(OCC(C)=O)ccc23)cc1,-74.6
18,O=C1c2ccccc2C(=O)C1c1ccccn1,6.76
19,O=C(Nc1ccc2c(c1)OCCO2)c1cc(-c2ccccc2)nc2ccccc12,9.23
20,COc1ccc(NC(=O)CSc2ccc3nnc(-c4cccnc4)n3n2)cc1,-50.4
21,Cc1occc1-c1nnc(SCC(=O)NCCc2ccccc2)n1C(C)c1ccccc1 (centres unmarked),-31.8
22,CC(=O)Nc1cccc(-c2nc3ccccc3[nH]2)c1,1.87
23,COc1ccc(Cl)cc1NC(=O)C1CCCN(c2ncnc3c2nc2n3CCCCC2)C1 (centres unmarked),-37.6

row,Compound,"hERG current change (%, negative = inhibition) at 10uM [%]"
1,CCCCNC(=O)Cn1cnc2ccc(S(=O)(=O)N3CCC(C)CC3)cc2c1=O,2.68
2,CCCN(CCC)CCCNC(=O)c1cn(CC)c2ccc(S(=O)(=O)N(C)C3CCCCC3)cc2c1=O,-74.3
3,C[C@H](CCC(=O)NCC(=O)[O-])[C@H]1CC[C@H]2[C@@H]3[C@H](O)C[C@@H]4C[C@H](O)CC[C@]4(C)[C@H]3C[C@H](O)[C@]12C.O.[Na+],-21.4
4,Br.CCc1nnc2n1N=C(c1cccc([N+](=O)[O-])c1)CS2,-32.1
5,C=CCNCCCOc1ccc(Cl)cc1C(C)(C)C.O=C(O)C(=O)O,-60.8
6,Cc1ccccc1/C=C1\Sc2ccc(C(=O)N3CCN(c4ccccn4)CC3)cc2N(C)C1=O,-26.1
7,CCCN1C2CCCC1CC(NC(=O)c1ccccc1OCC)C2 (centres unmarked),-47.2
8,C=CCc1ccccc1OCC(O)CN1C(=O)c2ccccc2C1=O (centres unmarked),-27.2
9,C[N+]1(CC(=O)NNc2c3ccccc3nc3ccccc23)CCOCC1.[Br-],3.64
10,CCOc1cc(-c2ccc(N)c(OCC)c2)ccc1N,-10.2
11,COc1ccc(C2C(C#N)=C(C)NC3=C2C(=O)CC(C)(C)C3)c(OC)c1 (centres unmarked),-6.3
12,CCOCCCNc1nc(-c2ccccc2)nc2ccccc12.Cl,-27.5
13,CSCCC(=O)N(C)CC1CCCN(CCc2cccc(C(F)(F)F)c2)C1 (centres unmarked),-74.6
14,CCOc1ccc(Nc2nc(N)c([N+](=O)[O-])c(N3CCN(CC)CC3)n2)cc1,-62.6
15,Nc1nc(Oc2ccc(F)cc2)c(Br)c(=O)[nH]1,7.49
16,CCO.Cn1c2c(c(=O)n(C)c1=O)C1(C(=O)Nc3ccccc31)C(C#N)=C(N)O2 (centres unmarked),8.3
17,COc1ccc(OC2CCN(S(=O)(=O)c3ccccc3)CC2)cc1,-11.6
18,Cc1ccc(S(=O)(=O)NC(C)c2ccccc2)cc1[N+](=O)[O-] (centres unmarked),9.16
19,CCN(CC)S(=O)(=O)c1ccc(N2CCCC2)c(C(=O)OCC(=O)N2CCCC2)c1,-3.73
20,COc1ccc([C@H]2CC(=O)C=C(c3cc4ccccc4c4ccccc34)C2)cc1,13.6
21,Cc1ccsc1C(=O)C1CCCN(Cc2cc3ccccc3o2)C1 (centres unmarked),-23.7
22,Cc1cc(C)n2ncnc2n1,2.2
23,CCN(CC)S(=O)(=O)c1ccc(N2CCOCC2)c(NC(=O)COc2ccccc2)c1,-11.1

row,Compound,"hERG current change (%, negative = inhibition) at 10uM [%]"
1,CCC(=O)c1cn(Cc2ccccc2C#N)c2ccccc12,-24.2
2,c1coc(CNc2c3c(nc4ncnn24)CCC3)c1,-29.6
3,O=C(Oc1cccc(C(=S)N2CCOCC2)c1)c1ccc([N+](=O)[O-])cc1[N+](=O)[O-],-14.4
4,CCOc1ccccc1NC(C)C(=O)Nc1cc(C(F)(F)F)ccc1N1CCOCC1 (centres unmarked),-6.23
5,C(#CCN1CCOCC1)COCC#Cc1ccccc1.Cl,-2.16
6,COC(=O)CN(c1ccc(Cl)cc1C)S(C)(=O)=O,13.9
7,COCC1CCN(Cc2nc(COc3ccccc3)no2)C1 (centres unmarked),12.3
8,CC(=O)Nc1ccccc1-c1nc2cc(C#N)c(C#N)cc2[nH]c1=O,-4.17
9,O=C(NCc1ccncc1)/C(=C/c1cccc([N+](=O)[O-])c1)NC(=O)c1ccccc1,-71
10,CCOC(=O)C(Sc1nnc(-c2ccncc2)o1)C(C)=O (centres unmarked),27.7
11,CCN1CCN(CCNC(=O)c2cc(Cl)c(NC(=O)C3=C(C)OCCS3)cc2OC)CC1,-73.4
12,CCCCNc1c(-c2ccc(OC)c(SC3CCCCC3)c2)nc2cc(C)ccn12.O=C(O)C(F)(F)F,12.6
13,CCc1ccc(-c2cn(-c3nc(C)cc(C)n3)c(=N)o2)cc1,-71.8
14,O=C(CCCn1c(SCc2cc(=O)n3ccccc3n2)nc2ccccc2c1=O)NCC1CCCO1 (centres unmarked),-1.72
15,C[n+]1ccc(/C=N/Nc2nc(Cl)c(C#N)c(Cl)c2Cl)cc1.[Cl-],20.2
16,CN1C(C(=O)NCc2cccc(C(F)(F)F)c2)CC2Cn3c(nc4ccccc43)C21 (centres unmarked),-47.4
17,O=C(CSCc1cccc(CSCC(=O)Nc2ccccc2)n1)Nc1ccccc1,-67
18,Cc1noc(C)c1COc1cccc(C(=O)OCC(=O)N2CC(=O)Nc3ccccc32)c1,-0.541
19,COC(=O)c1ccccc1C(=O)N1CCCC(C(=O)c2ccc(OC)c(OC)c2)C1 (centres unmarked),4.47
20,CCCCC(CC)CNC(=O)C1C2C=CC(C2)C1C(=O)O (centres unmarked),-4.63
